Data published in PubChem BioAssay AID1159580 (chemical genetic matrix, 2015).
About 2,000 (36%) of roughly 5,500 compounds were called active. About 18% were inconclusive and are not listed. No stated cut-off is given here; in the data, active means normalized growth mostly below about 0.91 (no sharp cut-off); inconclusive means no clear call, values can overlap the other calls; inactive means mostly above about 0.92. This is one part of the list.

Assay: chemical genetic growth profiling, strain panel (AID 1159580);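 further: tested at 20 µM; growth read once vehicle control cultures reached saturation at 30 °C; 1 = growth at the plate median or of vehicle wells; lower values mean less growth of the strain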
Details: growth OD

Measured: normalized growth

Cc1cc(O)cc(C)c1Cl
active: S. cerevisiae deletion strains, locus YKR001C, strain vps1, hits give low values 0.846 | S. cerevisiae deletion strains, locus YLL001W, strain dnm1, hits give low values 0.875 | S. cerevisiae deletion strains, locus YLL026W, hits give low values 0.915 | S. cerevisiae deletion strains, locus YLR221C, strain rsa3, hits give low values 0.856 | S. cerevisiae deletion strains, locus YLR262C, strain YPT6 (second series), hits give low values 0.403 | S. cerevisiae deletion strains, locus YLR320W, strain mms22, hits give low values 0.815 | S. cerevisiae deletion strains, locus YLR370C, strain arc18, hits give low values 0.902 | S. cerevisiae deletion strains, locus YMR058W, strain fet3, hits give low values 0.871 | S. cerevisiae deletion strains, locus YMR231W, strain pep5, hits give low values 0.754 | S. cerevisiae deletion strains, locus YNL071W, strain lat1, hits give low values 0.821 | S. cerevisiae deletion strains, locus YNL248C, strain rpa49, hits give low values 0.835 | S. cerevisiae deletion strains, locus YOR070C, strain gyp1, hits give low values 0.906 | S. cerevisiae deletion strains, locus YOR106W, strain vam3, hits give low values 0.817 | S. cerevisiae deletion strains, locus YOR270C, strain vph1, hits give low values 0.674 | S. cerevisiae deletion strains, locus YPL051W, strain arl3, hits give low values 0.715 | S. cerevisiae deletion strains, locus YPL078C, strain atp4, hits give low values 0.838
inactive: S. cerevisiae deletion strains, locus YKL009W, strain mrt4, hits give low values 0.931 | S. cerevisiae deletion strains, locus YKL068W, hits give low values 1 | S. cerevisiae deletion strains, locus YKL085W, strain MDH1 (second series), hits give low values 0.971 | S. cerevisiae deletion strains, locus YKL085W, strain MDH1, hits give low values 0.971 | S. cerevisiae deletion strains, locus YKL160W, strain elf1, hits give low values 0.915 | S. cerevisiae deletion strains, locus YKL190W, strain CNB1, hits give low values 1 | S. cerevisiae deletion strains, locus YKR026C, strain gcn3, hits give low values 0.952 | S. cerevisiae deletion strains, locus YKR091W, strain srl3, hits give low values 0.958 | S. cerevisiae deletion strains, locus YLL041C, strain sdh2, hits give low values 0.957 | S. cerevisiae deletion strains, locus YLR027C, strain aat2, hits give low values 0.941 | S. cerevisiae deletion strains, locus YLR039C, strain RIC1, hits give low values 0.765 | S. cerevisiae deletion strains, locus YLR058C, strain SHM2, hits give low values 1 | S. cerevisiae deletion strains, locus YLR102C, strain apc9, hits give low values 1 | S. cerevisiae deletion strains, locus YLR113W, strain HOG1, hits give low values 0.944 | S. cerevisiae deletion strains, locus YLR258W, strain gsy2, hits give low values 0.924 | S. cerevisiae deletion strains, locus YLR262C, strain YPT6, hits give low values 0.736 | S. cerevisiae deletion strains, locus YLR268W, strain sec22, hits give low values 1.01 | S. cerevisiae deletion strains, locus YLR330W, strain CHS5, hits give low values 0.994 | S. cerevisiae deletion strains, locus YLR342W, strain FKS1 (second series), hits give low values 0.982 | S. cerevisiae deletion strains, locus YLR342W, strain FKS1, hits give low values 0.935 | S. cerevisiae deletion strains, locus YLR357W, strain rsc2, hits give low values 1.1 | S. cerevisiae deletion strains, locus YLR371W, strain rom2, hits give low values 0.997 | S. cerevisiae deletion strains, locus YLR384C, strain iki3, hits give low values 0.992 | S. cerevisiae deletion strains, locus YLR418C, strain cdc73, hits give low values 1 | S. cerevisiae deletion strains, locus YML016C, strain PPZ1, hits give low values 0.992 | S. cerevisiae deletion strains, locus YML032C, strain rad52, hits give low values 0.957 | S. cerevisiae deletion strains, locus YML120C, strain ndi1, hits give low values 0.917 | S. cerevisiae deletion strains, locus YML124C, strain tub3, hits give low values 0.996 | S. cerevisiae deletion strains, locus YMR078C, strain ctf18, hits give low values 0.994 | S. cerevisiae deletion strains, locus YMR125W, strain sto1, hits give low values 1.04 | S. cerevisiae deletion strains, locus YMR129W, hits give low values 0.966 | S. cerevisiae deletion strains, locus YMR205C, strain PFK2, hits give low values 0.898 | S. cerevisiae deletion strains, locus YMR223W, strain ubp8, hits give low values 1.02 | S. cerevisiae deletion strains, locus YMR307W, strain GAS1, hits give low values 0.904 | S. cerevisiae deletion strains, locus YNL067W, strain RPL9B, hits give low values 0.972 | S. cerevisiae deletion strains, locus YNL153C, strain GIM3, hits give low values 1.02 | S. cerevisiae deletion strains, locus YNL183C, strain NPR1, hits give low values 0.88 | S. cerevisiae deletion strains, locus YNL209W, strain ssb2, hits give low values 0.929 | S. cerevisiae deletion strains, locus YNL233W, strain BNI4, hits give low values 0.992 | S. cerevisiae deletion strains, locus YNL250W, strain rad50, hits give low values 0.992 | S. cerevisiae deletion strains, locus YNL271C, strain bni1, hits give low values 1 | S. cerevisiae deletion strains, locus YNL298W, strain CLA4, hits give low values 0.913 | S. cerevisiae deletion strains, locus YNL307C, strain MCK1, hits give low values 0.995 | S. cerevisiae deletion strains, locus YNL322C, strain KRE1 (second series), hits give low values 0.961 | S. cerevisiae deletion strains, locus YNR049C, strain mso1, hits give low values 0.97 | S. cerevisiae deletion strains, locus YNR052C, strain pop2, hits give low values 1.01 | S. cerevisiae deletion strains, locus YOL006C, strain TOP1, hits give low values 0.979 | S. cerevisiae deletion strains, locus YOL012C, strain htz1 1.64 | S. cerevisiae deletion strains, locus YOL147C, strain pex11, hits give low values 0.997 | S. cerevisiae deletion strains, locus YOR001W, strain rrp6, hits give low values 0.892 | S. cerevisiae deletion strains, locus YOR061W, strain CKA2, hits give low values 0.993 | S. cerevisiae deletion strains, locus YOR069W, strain VPS5, hits give low values 1 | S. cerevisiae deletion strains, locus YOR080W, strain dia2, hits give low values 1.02 | S. cerevisiae deletion strains, locus YOR083W, strain WHI5, hits give low values 0.899 | S. cerevisiae deletion strains, locus YOR136W, strain idh2, hits give low values 0.998 | S. cerevisiae deletion strains, locus YOR144C, strain elg1, hits give low values 1 | S. cerevisiae deletion strains, locus YOR184W, strain ser1, hits give low values 0.958 | S. cerevisiae deletion strains, locus YOR231W, strain MKK1, hits give low values 0.946 | S. cerevisiae deletion strains, locus YOR265W, strain rbl2, hits give low values 0.945 | S. cerevisiae deletion strains, locus YOR290C, strain snf2, hits give low values 0.908 | S. cerevisiae deletion strains, locus YOR316C, strain cot1, hits give low values 0.993 | S. cerevisiae deletion strains, locus YPL055C, strain LGE1, hits give low values 0.947 | S. cerevisiae deletion strains, locus YPL106C, strain sse1, hits give low values 1.1 | S. cerevisiae deletion strains, locus YPL240C, strain hsp82, hits give low values 0.951 | S. cerevisiae deletion strains, locus YPL241C, strain CIN2, hits give low values 0.999 | S. cerevisiae deletion strains, locus YPL256C, strain CLN2, hits give low values 0.92 | S. cerevisiae deletion strains, locus YPR119W, strain clb2, hits give low values 0.997 | S. cerevisiae deletion strains, locus YPR141C, strain kar3, hits give low values 0.999 | S. cerevisiae deletion strains, locus YPR163C, strain tif3, hits give low values 1.01 | S. cerevisiae deletion strains, locus YPR167C, strain met16, hits give low values 0.99 | S. cerevisiae deletion strains, strain wtn01, hits give low values 0.96 | S. cerevisiae strains, strain wild type, hits give low values 0.998
